Screens (PubChem BioAssay)
An excerpt weighted towards active compounds, which were near 2.1% of everything screened.
Mito fusion act: mitochondrial division inhibition or fusion activation; S. cerevisiae fusion-defective mutant growth rescue, CellTiterGlo 48 h; AID 485298; hit rate 0.23% among 320,000; Potency, µM (highest dose often 46.1 µM), actives largely listed as activators; also: nearly all actives have a fitted effect of over 45% in size
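Read-out: ATP-based luminescence (CellTiterGlo, 10 min ambient) reporting growth of fusion-defective ts yeast after 48 hours at 37C on glycerol/ethanol YPEG medium in the presence of compound.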
aSyn rescue: alpha-synuclein toxicity inhibition in yeast; Yeast expressing alpha-synuclein, growth rescue, BacTiter-Glo, 24 h; Potency, µM (titrated, usually from 46.1 µM), actives largely listed as activators; hit rate 0.14% among 370,000; AID 652106; also: nearly all actives have a fitted effect of over 65% in size
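Galactose-induced alpha-syn yeast (OD600=0.02, raffinose-pregrown) + pinned cpd, 24 hr, 30 deg C; growth by BacTiter-Glo luminescence. Growth restoration scores as activation.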
TDP-43 yeast inh: rescues yeast growth from TDP-43 toxicity | TDP-43 expressing yeast growth rescue, BacTiter-Glo, 24 h | Potency, µM (doses to about 46.1 µM), most hits filed as activators | hit rate 1.8% among 410,000; also: nearly all actives have a fitted effect of over 50% in size
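Cell-based yeast growth screen: TDP-43 expression induced in galactose, inoculum OD600=0.02 after raffinose pregrowth to mid-log. Read-out BacTiter-Glo luminescence at 24 hr, 30 deg C; inhibition of toxicity seen as signal increase.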
Abeta rescue: restores growth of yeast expressing A-beta42 peptide. yeast expressing A-beta42, growth rescue, OD600, 48 h; response scale: 0% DMSO, 100% iron-clioquinol control. Potency, µM (top dose mostly 46.1 µM), hits mostly activators. hit rate 0.063% among 410,000. AID 1347071; also: nearly all actives have a fitted effect of over 55% in size
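Yeast A-beta toxicity model in growth medium with pinned compounds, 48 h at 30 C; growth read as absorbance at 600 nm. Normalized to FeCl3/clioquinol equimolar mix (positive) and DMSO (negative).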
Glioma ERSR ind: inducers of ER stress response in human glioma cells; Potency, µM, usual class: activators; hit rate 0.02% among 420,000; U87-MG GRP78 promoter luciferase reporter, 16 h; also: series mostly up to about 76 µM; nearly all actives have a fitted effect of over 35% in size
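Stably transfected U87-MG glioma cells carrying a GRP78-based luciferase sensor; 16 h compound incubation. Luminescence end-point read 10 min after Bright-Glo addition at room temperature.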
AT treatment: potential ataxia-telangiectasia treatments restoring KAP-1 phosphorylation; hit rate 0.19% among 320,000; F2112 A-T fibroblasts, KAP-1 phosphorylation AlphaLISA; neocarzinostatin DNA damage 30 min before lysis; Potency, µM (top dose mostly 57.5 µM), most hits filed as activators; also: nearly all actives have a fitted effect of over 45% in size
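ATM-like activity read as KAP-1 phosphorylation via AlphaLISA donor/acceptor antibody pairs after lysis and 6 hr at 25C. Cells were ATM-null patient fibroblasts (F2112, hTERT), dosed 60 min, then exposed to the DSB inducer NCS for 30 min.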
Numbers stand for hits; [ ] = another dose, or the depositor's remark. Calls follow the shape of the dose curve; as a rule, active = well fitted curve in the direction sought with a large enough effect; inconclusive = small, poorly fitted or top-dose-only effect, or another doubt; inactive = no such curve, though single readings can be large; an effect the other way counts as inactive or inconclusive.

Results for CN1CCN(C(CNC(=O)c2ccccc2)c2ccc3c(c2)OCO3)CC1 (stereo unspecified) ?
TDP-43 yeast inh: inactive; Abeta rescue: inactive; Glioma ERSR ind: inactive

Results for CCc1nc(-c2ccccc2O)n(-c2ccccc2)n1 ?
Mito fusion act: inactive; aSyn rescue: inactive; TDP-43 yeast inh: 14.1µM; Abeta rescue: inactive; Glioma ERSR ind: inactive; AT treatment: inactive

Results for Cc1nc2c(-c3ccc(F)cc3)cnn2c(N)c1-c1ccccc1 ?
Mito fusion act: inactive; aSyn rescue: inactive; TDP-43 yeast inh: 13µM; Abeta rescue: inactive; Glioma ERSR ind: inactive; AT treatment: inactive

What do the screens show for `CCc1ccc(S(=O)(=O)Nc2ccc(Cl)cn2)cc1`?
Mito fusion act: inactive; aSyn rescue: inactive; TDP-43 yeast inh: inactive; Abeta rescue: inactive; Glioma ERSR ind: inactive; AT treatment: inactive

How did Cc1ccc(C(=O)OCn2ncc(Cl)c(Cl)c2=O)cc1 do in these assays?
Mito fusion act: inactive; aSyn rescue: inactive; TDP-43 yeast inh: 3.2µM; Abeta rescue: inactive; Glioma ERSR ind: inactive; AT treatment: inactive

What do the screens show for `CCCC1CC(C)(c2csc(Nc3ccc(OCC)cc3)n2)OC1=O` (stereo unspecified)?
Mito fusion act: inactive; aSyn rescue: inactive; TDP-43 yeast inh: 18µM; Abeta rescue: inactive; Glioma ERSR ind: inactive; AT treatment: inactive

What do the screens show for `O=C(c1ccc(Sc2cccc(Cl)c2)c([N+](=O)[O-])c1)N1CCN(c2ccccn2)CC1`?
Mito fusion act: inconclusive; aSyn rescue: inconclusive; TDP-43 yeast inh: 22µM; Abeta rescue: 5µM; Glioma ERSR ind: inactive; AT treatment: inactive

How did CC(=O)c1ccc(-c2c(CCO)sc3ccccc23)cc1 do in these assays?
aSyn rescue: inactive; TDP-43 yeast inh: 13µM; Abeta rescue: inactive

How did Cc1cc(C)cc(N2C(=O)CSC23C(=O)N(CC(=O)NC2CCCCC2)c2ccccc23)c1 (stereo unspecified) do in these assays?
aSyn rescue: inactive; TDP-43 yeast inh: inactive; Abeta rescue: inactive; Glioma ERSR ind: inactive

What do the screens show for `O=C(Sc1nnc(-c2ccccc2)o1)N1c2ccccc2Sc2ccccc21`?
Mito fusion act: inactive; aSyn rescue: inactive; TDP-43 yeast inh: 11µM; Abeta rescue: inconclusive; Glioma ERSR ind: inactive; AT treatment: inactive

What do the screens show for `c1ccc(-c2nn3c(C4CCCCC4)nnc3s2)cc1`?
Mito fusion act: inactive; aSyn rescue: inactive; TDP-43 yeast inh: 20µM; Abeta rescue: inactive; Glioma ERSR ind: inactive; AT treatment: inactive

How did O=S(=O)(c1ccccc1)N1CCC2(CCN(c3ccc(-c4ccccc4)cc3)CC2)CC1 do in these assays?
Glioma ERSR ind: inactive

Results for CC(=O)c1c(C)[nH]c(C(=O)/C(C#N)=C/c2cccc(C)c2)c1C ?
Mito fusion act: inactive; aSyn rescue: inactive; TDP-43 yeast inh: inactive; Abeta rescue: inactive; Glioma ERSR ind: inactive; AT treatment: inactive

How did O=C(C1CCN(S(=O)(=O)c2ccc(Cl)s2)CC1)N1CCN(c2ccccc2)CC1 do in these assays?
aSyn rescue: inactive; TDP-43 yeast inh: 14µM; Abeta rescue: inactive; Glioma ERSR ind: inactive

What do the screens show for `O=C(c1cc(-c2ccccc2)n[nH]1)N1CCc2c([nH]c3ccccc23)C1c1ccccn1` (stereo unspecified)?
Mito fusion act: inactive; aSyn rescue: inconclusive; TDP-43 yeast inh: 18µM; Abeta rescue: inconclusive; Glioma ERSR ind: inactive; AT treatment: inactive[11.5 µM]

How did CCN=C1S/C(=C\c2cc(OCC)c(O)cc2Br)C(=O)N1CC do in these assays?
Mito fusion act: 7.1µM; aSyn rescue: inactive; TDP-43 yeast inh: inactive; Abeta rescue: inactive; Glioma ERSR ind: inactive; AT treatment: inactive

What do the screens show for `COc1cccc(-c2csc(N3CCN(C(=O)Nc4ccc(Cl)cc4)CC3)n2)c1`?
Mito fusion act: inactive; aSyn rescue: inactive; TDP-43 yeast inh: 11µM; Abeta rescue: inactive; Glioma ERSR ind: inactive; AT treatment: inactive[11.5 µM]

What do the screens show for `O=C(c1cc(-c2ccc(O)cc2)on1)N1CCN(c2ccccc2)CC1`?
Mito fusion act: inactive; aSyn rescue: inactive; TDP-43 yeast inh: 10µM; Abeta rescue: inactive; Glioma ERSR ind: inactive; AT treatment: inactive

Results for O=S(=O)(NCCSCc1c(Cl)cccc1Cl)c1ccc2c(c1)OCCO2 ?
Mito fusion act: inactive; aSyn rescue: inactive; TDP-43 yeast inh: 35µM; Abeta rescue: inactive; Glioma ERSR ind: inactive; AT treatment: inactive

Results for C[N+]1(C)CCC(OC(=O)CC(O)(c2ccccc2)C2CCCC2)C1 (stereo unspecified) ?
Glioma ERSR ind: inactive

How did COc1ccc(OCC(O)CNc2ccc(Br)cc2)cc1 (stereo unspecified) do in these assays?
Mito fusion act: inactive; aSyn rescue: inactive; TDP-43 yeast inh: 11µM; Abeta rescue: inactive; Glioma ERSR ind: inactive; AT treatment: inactive

How did Cc1cccc(C)c1NC(=S)N1CCC(c2ccccc2)C1 (stereo unspecified) do in these assays?
Mito fusion act: inactive; aSyn rescue: inactive; TDP-43 yeast inh: inactive; Abeta rescue: inconclusive; Glioma ERSR ind: inactive; AT treatment: inactive

Results for COc1cc(CN2CCC3(CC2)c2ccccc2[C@@H](NC(=O)c2ccccc2OC)[C@@H]3O)ccc1F ?
Glioma ERSR ind: inactive

How did Cc1cccc(CN2C(=O)[C@H]3Cc4c([nH]c5ccccc45)C(C)(C)N3C2=O)c1 do in these assays?
Abeta rescue: inconclusive; Glioma ERSR ind: inactive

Results for COc1ccccc1N1CCN(C(=O)c2cc(-c3ccc(C)c(F)c3)on2)CC1 ?
TDP-43 yeast inh: 35µM; Abeta rescue: inactive

What do the screens show for `Cc1onc(-c2ccccc2)c1-c1ccnc(N)n1`?
Mito fusion act: inactive; aSyn rescue: inconclusive; TDP-43 yeast inh: inactive; Abeta rescue: inactive; Glioma ERSR ind: inactive; AT treatment: inactive

What do the screens show for `Cc1cccc(-c2nnc(-c3ccc(N)cc3)o2)c1`?
Mito fusion act: inactive; aSyn rescue: inactive; TDP-43 yeast inh: 8.9µM; Abeta rescue: inactive; Glioma ERSR ind: inactive; AT treatment: inactive

How did O=C(COc1ccc(F)cc1Cl)Nc1nc(-c2ccccn2)cs1 do in these assays?
Mito fusion act: inconclusive; AT treatment: inactive

Results for Fc1ccc(-c2cc(C(F)(F)F)nc(NCC3CCCO3)n2)cc1 (stereo unspecified) ?
Mito fusion act: inactive; aSyn rescue: inactive; TDP-43 yeast inh: inconclusive; Abeta rescue: inactive; Glioma ERSR ind: inactive; AT treatment: inactive

How did Cc1ccc(C2=NOC(=O)/C2=C\c2ccccc2)cc1 do in these assays?
aSyn rescue: inactive; TDP-43 yeast inh: 25µM; Abeta rescue: inconclusive; Glioma ERSR ind: inactive
